Results taken from PubChem BioAssay AID1159580 (chemical genetic matrix, 2015).
The whole screen tested about 5,500 compounds, of which about 2,000 (36%) were called active. Not shown: some 18% with an inconclusive outcome. Rule as the data show it: active = normalized growth mostly below about 0.91 (no sharp cut-off); inconclusive = no clear call, values can overlap the other calls; inactive = mostly above about 0.92. Some of the results follow.

Assay: chemical genetic growth profiling, strain panel (AID 1159580);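 also: tested at 20 µM; growth read once vehicle control cultures reached saturation at 30 °C; 1 = growth at the plate median or of vehicle wells; lower values mean less growth of the strain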
Conditions: growth OD

Measured: normalized growth

C/C=C(/C)C(=O)O[C@@H]1[C@H](OC(C)=O)[C@@]2(CO)C(CC1(C)C)C1=CCC3[C@@]4(C)CC[C@H](O[C@@H]5O[C@H](C(=O)O)[C@@H](O[C@@H]6O[C@H](CO)[C@@H](O)[C@H](O)[C@H]6O)[C@H](O)[C@H]5O[C@@H]5O[C@H](CO)[C@@H](O)[C@H](O)[C@H]5O)[C@](C)(CO)C4CC[C@@]3(C)[C@]1(C)C[C@H]2O (some centres not stated)
inactive: S. cerevisiae deletion strains, locus YKL009W, strain mrt4, active compounds read low 1.06 | S. cerevisiae deletion strains, locus YKL068W, active compounds read low 1.01 | S. cerevisiae deletion strains, locus YKL085W, strain MDH1 (second series), active compounds read low 1.06 | S. cerevisiae deletion strains, locus YKL085W, strain MDH1, active compounds read low 1.06 | S. cerevisiae deletion strains, locus YKL160W, strain elf1, active compounds read low 1.02 | S. cerevisiae deletion strains, locus YKR001C, strain vps1, active compounds read low 1.01 | S. cerevisiae deletion strains, locus YKR026C, strain gcn3, active compounds read low 0.99 | S. cerevisiae deletion strains, locus YKR091W, strain srl3, active compounds read low 0.99 | S. cerevisiae deletion strains, locus YLL001W, strain dnm1, active compounds read low 1.01 | S. cerevisiae deletion strains, locus YLL026W, active compounds read low 0.988 | S. cerevisiae deletion strains, locus YLL041C, strain sdh2, active compounds read low 0.983 | S. cerevisiae deletion strains, locus YLR027C, strain aat2, active compounds read low 0.996 | S. cerevisiae deletion strains, locus YLR039C, strain RIC1, active compounds read low 1.04 | S. cerevisiae deletion strains, locus YLR058C, strain SHM2, active compounds read low 1.01 | S. cerevisiae deletion strains, locus YLR102C, strain apc9, active compounds read low 1.02 | S. cerevisiae deletion strains, locus YLR113W, strain HOG1, active compounds read low 0.967 | S. cerevisiae deletion strains, locus YLR221C, strain rsa3, active compounds read low 1 | S. cerevisiae deletion strains, locus YLR258W, strain gsy2, active compounds read low 0.981 | S. cerevisiae deletion strains, locus YLR262C, strain YPT6 (second series), active compounds read low 1.01 | S. cerevisiae deletion strains, locus YLR262C, strain YPT6, active compounds read low 1.08 | S. cerevisiae deletion strains, locus YLR268W, strain sec22, active compounds read low 1.04 | S. cerevisiae deletion strains, locus YLR320W, strain mms22, active compounds read low 0.973 | S. cerevisiae deletion strains, locus YLR330W, strain CHS5, active compounds read low 1.01 | S. cerevisiae deletion strains, locus YLR342W, strain FKS1 (second series), active compounds read low 1.05 | S. cerevisiae deletion strains, locus YLR342W, strain FKS1, active compounds read low 0.988 | S. cerevisiae deletion strains, locus YLR357W, strain rsc2, active compounds read low 0.984 | S. cerevisiae deletion strains, locus YLR370C, strain arc18, active compounds read low 0.992 | S. cerevisiae deletion strains, locus YLR371W, strain rom2, active compounds read low 1.03 | S. cerevisiae deletion strains, locus YLR384C, strain iki3, active compounds read low 1 | S. cerevisiae deletion strains, locus YLR418C, strain cdc73, active compounds read low 1 | S. cerevisiae deletion strains, locus YML016C, strain PPZ1, active compounds read low 1.01 | S. cerevisiae deletion strains, locus YML032C, strain rad52, active compounds read low 1.03 | S. cerevisiae deletion strains, locus YML120C, strain ndi1, active compounds read low 1.01 | S. cerevisiae deletion strains, locus YML124C, strain tub3, active compounds read low 1.02 | S. cerevisiae deletion strains, locus YMR058W, strain fet3, active compounds read low 0.99 | S. cerevisiae deletion strains, locus YMR078C, strain ctf18, active compounds read low 1.02 | S. cerevisiae deletion strains, locus YMR125W, strain sto1, active compounds read low 0.959 | S. cerevisiae deletion strains, locus YMR129W, active compounds read low 0.979 | S. cerevisiae deletion strains, locus YMR205C, strain PFK2, active compounds read low 0.925 | S. cerevisiae deletion strains, locus YMR223W, strain ubp8, active compounds read low 1.02 | S. cerevisiae deletion strains, locus YMR231W, strain pep5, active compounds read low 0.973 | S. cerevisiae deletion strains, locus YMR307W, strain GAS1, active compounds read low 1.08 | S. cerevisiae deletion strains, locus YNL067W, strain RPL9B, active compounds read low 1.02 | S. cerevisiae deletion strains, locus YNL071W, strain lat1, active compounds read low 1 | S. cerevisiae deletion strains, locus YNL183C, strain NPR1, active compounds read low 0.969 | S. cerevisiae deletion strains, locus YNL209W, strain ssb2, active compounds read low 0.988 | S. cerevisiae deletion strains, locus YNL233W, strain BNI4, active compounds read low 1.01 | S. cerevisiae deletion strains, locus YNL248C, strain rpa49, active compounds read low 1.02 | S. cerevisiae deletion strains, locus YNL250W, strain rad50, active compounds read low 1.04 | S. cerevisiae deletion strains, locus YNL271C, strain bni1, active compounds read low 1.03 | S. cerevisiae deletion strains, locus YNL298W, strain CLA4, active compounds read low 1.01 | S. cerevisiae deletion strains, locus YNL307C, strain MCK1, active compounds read low 1.03 | S. cerevisiae deletion strains, locus YNL322C, strain KRE1 (second series), active compounds read low 0.983 | S. cerevisiae deletion strains, locus YNL322C, strain KRE1, active compounds read low 1.01 | S. cerevisiae deletion strains, locus YNR049C, strain mso1, active compounds read low 0.982 | S. cerevisiae deletion strains, locus YNR052C, strain pop2, active compounds read low 1.02 | S. cerevisiae deletion strains, locus YOL006C, strain TOP1, active compounds read low 0.991 | S. cerevisiae deletion strains, locus YOL012C, strain htz1 1.42 | S. cerevisiae deletion strains, locus YOL147C, strain pex11, active compounds read low 1.02 | S. cerevisiae deletion strains, locus YOR001W, strain rrp6, active compounds read low 0.992 | S. cerevisiae deletion strains, locus YOR061W, strain CKA2, active compounds read low 1.01 | S. cerevisiae deletion strains, locus YOR069W, strain VPS5, active compounds read low 1 | S. cerevisiae deletion strains, locus YOR070C, strain gyp1, active compounds read low 1 | S. cerevisiae deletion strains, locus YOR080W, strain dia2, active compounds read low 0.968 | S. cerevisiae deletion strains, locus YOR083W, strain WHI5, active compounds read low 1.02 | S. cerevisiae deletion strains, locus YOR106W, strain vam3, active compounds read low 1.01 | S. cerevisiae deletion strains, locus YOR136W, strain idh2, active compounds read low 1.02 | S. cerevisiae deletion strains, locus YOR144C, strain elg1, active compounds read low 1.02 | S. cerevisiae deletion strains, locus YOR184W, strain ser1, active compounds read low 1.02 | S. cerevisiae deletion strains, locus YOR231W, strain MKK1, active compounds read low 0.967 | S. cerevisiae deletion strains, locus YOR265W, strain rbl2, active compounds read low 0.993 | S. cerevisiae deletion strains, locus YOR270C, strain vph1, active compounds read low 0.883 | S. cerevisiae deletion strains, locus YOR290C, strain snf2, active compounds read low 0.966 | S. cerevisiae deletion strains, locus YOR316C, strain cot1, active compounds read low 1.02 | S. cerevisiae deletion strains, locus YPL051W, strain arl3, active compounds read low 1.02 | S. cerevisiae deletion strains, locus YPL055C, strain LGE1, active compounds read low 1 | S. cerevisiae deletion strains, locus YPL078C, strain atp4, active compounds read low 1.01 | S. cerevisiae deletion strains, locus YPL106C, strain sse1, active compounds read low 0.981 | S. cerevisiae deletion strains, locus YPL240C, strain hsp82, active compounds read low 1.01 | S. cerevisiae deletion strains, locus YPL241C, strain CIN2, active compounds read low 1 | S. cerevisiae deletion strains, locus YPL256C, strain CLN2, active compounds read low 0.967 | S. cerevisiae deletion strains, locus YPR119W, strain clb2, active compounds read low 1.03 | S. cerevisiae deletion strains, locus YPR141C, strain kar3, active compounds read low 1.04 | S. cerevisiae deletion strains, locus YPR163C, strain tif3, active compounds read low 1.02 | S. cerevisiae deletion strains, locus YPR167C, strain met16, active compounds read low 1.02 | S. cerevisiae deletion strains, strain wtn01, active compounds read low 1.02 | S. cerevisiae strains, strain wild type, active compounds read low 1.01
